# From PubChem BioAssay (Tox21)
# Several values for one entry are separate records, joined by “and”; a condition that tells them apart may be missing. Identical values can stand only once. Some compounds were tested as several samples or in several runs, with calls that do not always agree. Activity calls are given as the source filed them. A call without a number means that no potency is given here. Unless noted, calls come from the whole dose curve; as a rule, active = well fitted curve in the direction sought with a large enough effect in the repeat runs; inconclusive = weak or mixed curves; inactive = no such curve, though single readings can be large; an effect the other way counts as inactive or inconclusive.
# Legend:
# [1] = qHTS assay to identify small molecule antagonists of the glucocorticoid receptor (GR) signaling pathway - cell viability counter screen (AID 720693); note: nearly all actives have a fitted effect of over 55% in size; note: potency is the fitted concentration of half-maximal effect
# [2] = qHTS assay for identifying genotoxic compounds that show differential cytotoxicity against isogenic chicken DT40 cell lines with known DNA damage response pathways - wild type cell line (AID 743012); note: nearly all actives have a fitted effect of over 60% in size; note: potency is the fitted concentration of half-maximal effect
# In short: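 Viability by ATP luminescence (CellTiter-Glo, 30 min RT) after 40 h compound treatment at 37 C/5% CO2, using 300 parental DNA repair-proficient DT40 cells per well.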
# [3] = qHTS assay for identifying genotoxic compounds that show differential cytotoxicity against isogenic chicken DT40 cell lines with known DNA damage response pathways - Rev3 mutant cell line (AID 743014); note: nearly all actives have a fitted effect of over 55% in size; note: potency is the fitted concentration of half-maximal effect
# [4] = qHTS assay for identifying genotoxic compounds that show differential cytotoxicity against isogenic chicken DT40 cell lines with known DNA damage response pathways - Rad54/Ku70 mutant cell line (AID 743015); note: nearly all actives have a fitted effect of over 60% in size; note: potency is the fitted concentration of half-maximal effect
# [5] = qHTS assay to identify small molecule antagonists of the androgen receptor (AR) signaling pathway - cell viability counter screen (AID 743033; note: nearly all actives have a fitted effect of over 45% in size; note: potency is the fitted concentration of half-maximal effect)
# [6] = qHTS assay to identify small molecule antagonists of the androgen receptor (AR) signaling pathway using the MDA cell line - cell viability counter screen (AID 743041; note: nearly all actives have a fitted effect of over 45% in size; note: potency is the fitted concentration of half-maximal effect)
# In short: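 Compound exposure lasted 16 h at 37C in MDA-kb2 AR-luc cells stimulated with R1881. Protease-based CellTiter-Fluor reagent was applied for the final 30 min and fluorescence measured.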
# [7] = qHTS assay to identify small molecule antagonists of the thyroid receptor (TR) signaling pathway - cell viability counter screen (AID 743064); note: nearly all actives have a fitted effect of over 50% in size; note: potency is the fitted concentration of half-maximal effect
# In short: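 In rat pituitary GH3.TRE-Luc reporter cells co-exposed to compound and 1 nM T3 for 23.5 h, cytotoxicity was assessed with CellTiter-Fluor in the same wells, read by fluorescence.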
# [8] = qHTS assay to identify small molecule antagonists of the thyroid receptor (TR) signaling pathway (AID 743065); note: nearly all actives have a fitted effect of over 55% in size; note: potency is the fitted concentration of half-maximal effect
# In short: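 GH3.TRE-Luc rat pituitary cells (two TREs driving luciferase) were dosed with compound, then stimulated with 1 nM T3 (final) for 23.5 h at 37 C. ONE-Glo luminescence was the read-out, with CellTiter-Fluor fluorescence as the cytotoxicity counter-screen.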
# [9] = test system: thyroid hormone receptor (rat, GH3 cells); assay: qHTS assay to identify small molecule agonists of the thyroid receptor (TR) signaling pathway (AID 743066; calls by dose curve)
# [10] = biological target: Estrogen receptor (Homo sapiens) (UniProt P03372); assay: qHTS assay to identify small molecule antagonists of the estrogen receptor alpha (ER-alpha) signaling pathway (AID 743069; active = well fitted curve in the direction sought with a large enough effect in the signal ratio in the repeat runs, not every such curve was filed as active; inconclusive = weak or mixed curves, or effect the other way; inactive = no such curve, though single readings can be large or run the other way; the % refers to the signal ratio; note: potency is the fitted concentration of half-maximal effect)
# Estrogen receptor (Homo sapiens), sequence (P03372 whole entry, looked up): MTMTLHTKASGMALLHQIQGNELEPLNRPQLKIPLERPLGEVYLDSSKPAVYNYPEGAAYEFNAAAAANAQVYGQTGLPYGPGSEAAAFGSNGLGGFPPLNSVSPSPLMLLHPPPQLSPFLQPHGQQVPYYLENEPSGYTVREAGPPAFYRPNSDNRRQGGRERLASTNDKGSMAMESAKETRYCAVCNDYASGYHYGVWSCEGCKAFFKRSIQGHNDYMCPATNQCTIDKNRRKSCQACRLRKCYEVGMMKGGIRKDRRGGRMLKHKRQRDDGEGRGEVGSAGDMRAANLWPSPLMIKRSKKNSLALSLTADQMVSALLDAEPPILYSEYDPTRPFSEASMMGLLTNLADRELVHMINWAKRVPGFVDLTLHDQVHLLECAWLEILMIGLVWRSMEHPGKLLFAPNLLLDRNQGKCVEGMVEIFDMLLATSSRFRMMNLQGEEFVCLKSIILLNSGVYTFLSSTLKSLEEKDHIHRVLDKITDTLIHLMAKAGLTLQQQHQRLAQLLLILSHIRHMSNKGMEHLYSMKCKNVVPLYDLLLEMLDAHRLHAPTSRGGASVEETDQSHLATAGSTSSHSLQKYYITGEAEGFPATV
# In short: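 In this cell-based reporter format, GripTite HEK293 cells harbouring ER-alpha-UAS-bla were grown overnight with 2% charcoal-stripped FBS, dosed with DMSO-dissolved compounds, then challenged with 17beta-estradiol. After 18 hr at 37C, beta-lactamase activity was detected by FRET fluorescence.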
# [11] = qHTS assay to identify small molecule antagonists of the estrogen receptor alpha (ER-alpha) signaling pathway - cell viability counter screen (AID 743074; calls by dose curve; note: nearly all actives have a fitted effect of over 45% in size; note: potency is the fitted concentration of half-maximal effect)
# [12] = biological target: Estrogen receptor (Homo sapiens) (UniProt P03372); assay: qHTS assay to identify small molecule agonists of the estrogen receptor alpha (ER-alpha) signaling pathway (AID 743075; calls by dose curve; note: potency is the fitted concentration of half-maximal effect)
# [13] = biological target: Estrogen receptor (Homo sapiens) (UniProt P03372); assay: qHTS assay to identify small molecule agonists of the estrogen receptor alpha (ER-alpha) signaling pathway using the BG1 cell line (AID 743079); note: nearly all actives have a fitted effect of over 20% in size; note: potency is the fitted concentration of half-maximal effect
# [14] = qHTS assay to identify small molecule antagonists of the estrogen receptor alpha (ER-alpha) signaling pathway using the BG1 cell line - cell viability counter screen (AID 743081);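 note: compound given together with 17beta-estradiol as the ER stimulus; nearly all actives have a fitted effect of over 45% in size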; note: potency is the fitted concentration of half-maximal effect
# [15] = biological target: Aromatase (Homo sapiens) (UniProt P11511); assay: qHTS assay to identify aromatase inhibitors (AID 743083); note: nearly all actives have a fitted effect of over 55% in size; note: potency is the fitted concentration of half-maximal effect
# Aromatase (Homo sapiens), sequence (P11511 whole entry, looked up): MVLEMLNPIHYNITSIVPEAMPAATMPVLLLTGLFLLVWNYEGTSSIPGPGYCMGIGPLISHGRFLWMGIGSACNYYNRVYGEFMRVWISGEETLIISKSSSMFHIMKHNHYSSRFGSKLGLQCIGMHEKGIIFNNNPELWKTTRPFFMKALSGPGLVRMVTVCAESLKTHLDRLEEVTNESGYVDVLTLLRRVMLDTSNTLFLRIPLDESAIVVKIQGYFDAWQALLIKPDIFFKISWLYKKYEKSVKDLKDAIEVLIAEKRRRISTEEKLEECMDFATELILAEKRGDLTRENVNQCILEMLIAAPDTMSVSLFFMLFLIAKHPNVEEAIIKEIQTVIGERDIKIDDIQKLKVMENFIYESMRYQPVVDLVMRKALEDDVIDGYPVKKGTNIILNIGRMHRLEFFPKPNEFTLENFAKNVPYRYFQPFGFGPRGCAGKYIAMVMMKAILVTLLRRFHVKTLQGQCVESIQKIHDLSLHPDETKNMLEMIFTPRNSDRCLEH
# [16] = qHTS assay to identify aromatase inhibitors - cell viability counter screen (AID 743084); note: potency is the fitted concentration of half-maximal effect
# [17] = biological target: Androgen receptor (Homo sapiens) (UniProt P10275); assay: qHTS assay to identify small molecule antagonists of the androgen receptor (AR) signaling pathway (AID 743035; active = well fitted inhibition curve with a large enough effect in the signal ratio in the repeat runs, not every such curve was filed as active; inconclusive = weak or mixed curves, or effect the other way; inactive = no such curve, though single readings can be large or run the other way; the % refers to the signal ratio; note: potency is the fitted concentration of half-maximal effect)
# Androgen receptor (Homo sapiens), sequence (P10275 whole entry, looked up): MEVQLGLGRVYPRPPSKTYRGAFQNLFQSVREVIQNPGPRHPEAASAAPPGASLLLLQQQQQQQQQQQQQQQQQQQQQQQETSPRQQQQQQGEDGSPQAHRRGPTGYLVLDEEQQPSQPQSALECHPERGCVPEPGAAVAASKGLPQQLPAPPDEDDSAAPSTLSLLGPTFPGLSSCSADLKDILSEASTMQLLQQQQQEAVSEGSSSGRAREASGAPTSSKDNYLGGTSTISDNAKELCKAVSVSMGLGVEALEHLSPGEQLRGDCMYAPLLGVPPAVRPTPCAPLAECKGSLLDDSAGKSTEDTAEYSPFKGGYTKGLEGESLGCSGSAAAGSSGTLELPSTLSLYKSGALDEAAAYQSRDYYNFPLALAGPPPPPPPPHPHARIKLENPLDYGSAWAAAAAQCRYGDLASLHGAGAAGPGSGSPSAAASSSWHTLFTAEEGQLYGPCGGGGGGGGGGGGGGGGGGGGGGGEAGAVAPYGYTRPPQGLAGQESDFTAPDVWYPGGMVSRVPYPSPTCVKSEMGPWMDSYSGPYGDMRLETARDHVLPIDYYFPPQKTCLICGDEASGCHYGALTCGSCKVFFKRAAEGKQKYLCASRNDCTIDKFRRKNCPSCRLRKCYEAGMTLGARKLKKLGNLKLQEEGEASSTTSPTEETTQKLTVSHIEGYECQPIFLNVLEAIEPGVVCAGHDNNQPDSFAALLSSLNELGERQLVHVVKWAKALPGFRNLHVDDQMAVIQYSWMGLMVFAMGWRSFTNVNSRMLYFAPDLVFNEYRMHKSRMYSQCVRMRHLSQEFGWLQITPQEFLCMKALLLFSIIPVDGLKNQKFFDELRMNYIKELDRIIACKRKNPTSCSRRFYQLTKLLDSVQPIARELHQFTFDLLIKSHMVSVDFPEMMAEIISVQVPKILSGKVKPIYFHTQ
# In short: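 Antagonist mode: AR-bla HEK293 cells co-treated with test compounds and agonist R1881 for 16 h at 37C, 5% CO2. Beta-lactamase activity read as FRET fluorescence after 2 h room-temperature substrate loading.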
# [18] = biological target: Androgen receptor (Homo sapiens) (UniProt P10275); assay: qHTS assay to identify small molecule agonists of the androgen receptor (AR) signaling pathway using the MDA cell line (AID 743040; note: nearly all actives have a fitted effect of over 20% in size); conditions: MDA-kb2 AR-luc cells, MMTV luciferase, 16 h; activity change: at 70.3 µM (top of the series), stronger effect = higher value
# In short: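 Testing was done with the MDA-kb2 AR-luc line, a human breast carcinoma stably transfected with MMTV-luciferase containing AR and GR response elements. Cells were exposed 16 h at 37C before ONE-Glo luminescence detection.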
# [19] = biological target: Androgen receptor (Homo sapiens) (UniProt P10275); assay: qHTS assay to identify small molecule antagonists of the androgen receptor (AR) signaling pathway using the MDA cell line (AID 743042; note: nearly all actives have a fitted effect of over 55% in size)
# In short: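 MDA-kb2 breast carcinoma cells carrying MMTV-luciferase (AR/GR responsive) were co-treated with compounds and the agonist R1881 for 16 h at 37C. Inhibition read as ONE-Glo luminescence; CellTiter-Fluor fluorescence measured in parallel for cytotoxicity.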
# [20] = qHTS assay to identify small molecule antagonists of the estrogen receptor alpha (ER-alpha) signaling pathway using the BG1 cell line (AID 743080; calls by dose curve;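 note: BG1 cells stimulated with 17beta-estradiol alongside compound; nearly all actives have a fitted effect of over 25% in size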)
# In short: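 Luminescence from a 4×ERE-luciferase reporter in BG1-Luc-4E2 cells served as read-out. Cells, pre-cultured 5 days in stripped-serum phenol-red-free medium, were exposed to compound with 17beta-estradiol co-stimulation for 21.5 h at 37 C.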
Structure (SMILES),Potency [1],Potency [2],Potency [3],Potency [4],Potency [5],Potency [6],Potency [7],Potency [8],Potency [9],Potency [10],Potency [11],Potency [12],Potency [13],Potency [14],Potency [15],Potency [16],Potency [17],Potency [18],Potency [19],Potency [20]
CCCC(C)(COC(N)=O)COC(=O)NC(C)C (stereo unspecified),inactive,inactive,inactive,inactive,inactive,inactive,inactive,inactive,inactive,inactive,inactive,inactive,inactive,inactive,inactive,inactive,,,,
CCC1(C2=NCCN2)Cc2ccccc2O1 (stereo unspecified),inactive,5.31 µM (active),5.31 µM (active),6.68 µM (active),inactive,inactive,inactive,,inactive,,inactive,inactive,inactive,inactive,inactive,inactive,19 µM (active),inactive,inactive,
O=C(O)COc1cc(Cl)c(Cl)cc1Cl,inactive,inactive,inactive,inactive,inactive,inactive,inactive,54.5 µM (active),inactive,,,,,inactive,inactive,inactive,inactive,inactive,inactive,
COc1cc(CC(C)N)c(OC)cc1Br (stereo unspecified),inactive,11.2 µM (active) and 29.8 µM (active),15.9 µM (active),15.9 µM (active),inactive,inactive,35.5 µM (active) and 23.7 µM (active),35.5 µM (active) and 23.7 µM (active),inactive,inactive,inactive,inactive,inactive,inactive,inactive,inactive,,,,
N#CC(C#N)=Cc1ccc(O)c(O)c1,inactive,13.3 µM (active),26.6 µM (active),26.6 µM (active),inactive,,,26.6 µM (active),inactive,,inactive,,inactive,inactive,inactive,inactive,,inactive,inactive,inactive
CON(C)C(=O)Nc1ccc(Cl)cc1,inactive,inactive,inactive,inactive,inactive,inactive,inactive,inactive,inactive,inactive,inactive,inactive,inactive,inactive,inactive,inactive,,,,inactive
CCCSP(=S)(OCC)Oc1ccc(SC)cc1 (stereo unspecified),inactive,43.3 µM (active),15.4 µM (active),27.3 µM (active),inactive,inactive,inactive,inactive,inactive,inactive,inactive,inactive,inactive,inactive,inactive,inactive,,,,inactive
CC(Cl)C(=O)O (stereo unspecified),inactive,inactive,inactive,inactive,inactive,inactive,,inactive,inactive,,inactive,,,inactive,inactive,inactive,inactive,inactive,inactive,
CCCCC(CC)CO[N+](=O)[O-] (stereo unspecified),inactive,inactive,inactive,inactive,inactive,inactive,inactive,inactive,inactive,inactive,inactive,inactive,inactive,inactive,inactive,inactive,,,,inactive
O=C1CC[C@@]2(O)[C@H]3Cc4ccc(O)c5c4[C@@]2(CCN3CC2CC2)[C@H]1O5,inactive,inactive,inactive,inactive,inactive,inactive,inactive,inactive,inactive,,inactive,,,inactive,inactive,inactive,,,,
CC(C)CCON=O,inactive,inactive,inactive,inactive,inactive,inactive,inactive,inactive,inactive,,inactive,,,inactive,inactive,inactive,,,,
O=C(O)C(O)C(O)C(=O)O (stereo unspecified),inactive,inactive,inactive,inactive,inactive,inactive,inactive,,inactive,inactive,inactive,inactive,inactive,inactive,inactive,inactive,,,,inactive
c1ccc2c(c1)-c1cccc3cccc-2c13,inactive,inactive,inactive and 61.1 µM (active),inactive,inactive,inactive,inactive,inactive,inactive,,inactive,,,inactive,inactive,inactive,,,,
OCCCl,inactive,inactive,inactive,inactive,inactive,inactive,inactive,inactive,inactive,,inactive,,,inactive,inactive,inactive,,,,
CN1C[C@H](C(=O)N[C@]2(C)O[C@@]3(O)[C@@H]4CCCN4C(=O)[C@H](Cc4ccccc4)N3C2=O)C=C2c3cccc4[nH]cc(c34)C[C@H]21,inactive,21.1 µM (active) and 48.8 µM (active) and 22.6 µM (active),23.7 µM (active) and 27.4 µM (active) and 18 µM (active),9.44 µM (active) and 13.7 µM (active) and 10.1 µM (active),inactive,inactive,inactive,,inactive,61.9 µM [cytotoxic] (active) and inactive,inactive,inactive,inactive,16.8 µM (active) and 27.4 µM (active),inactive,inactive,,,,inactive
CC(C)(C)OOC(C)(C)CCC(C)(C)OOC(C)(C)C,inactive,inactive,68.6 µM (active),inactive,inactive,inactive,inactive,inactive,inactive,,inactive,,,inactive,,,,,,

Structure (SMILES),Potency [1],Potency [2],Potency [3],Potency [4],Potency [5],Potency [6],Potency [7],Potency [8],Potency [9],Potency [10],Potency [11],Potency [12],Potency [13],Potency [14],Potency [15],Potency [16],Potency [17],Potency [18],Potency [19],Potency [20]
Cc1ccc(N)c(C)c1,inactive,inactive,inactive,inactive,inactive,inactive,inactive,inactive,inactive,,inactive,,,inactive,inactive,inactive,,,,
C=CCN1C[C@H](C)N([C@H](c2ccc(C(=O)N(CC)CC)cc2)c2cccc(OC)c2)C[C@H]1C,inactive,8.41 µM (active),13.3 µM (active),18.8 µM (active),inactive,inactive,,,inactive,,inactive,inactive,inactive,inactive,inactive,inactive,,,,inactive
Cc1ccc2c(C)cccc2c1,inactive,inactive,inactive,inactive,inactive,inactive,inactive,inactive,inactive,,inactive,inactive,inactive,inactive,inactive,inactive,,,,
C=CCSSCC=C,inactive,inactive,inactive,inactive,inactive,inactive,inactive,inactive,inactive,,inactive,,,inactive,inactive,inactive,,,,
CCC(C)Cl (stereo unspecified),inactive,inactive,inactive,inactive,inactive,inactive,inactive,inactive,inactive,,inactive,inactive,inactive,inactive,inactive,inactive,,,,
O=C(CCl)CCl,inactive,0.864 µM (active),0.273 µM (active),inactive and 686 nM (active),inactive,inactive,25.2 µM (active) and 15.4 µM (active),25.2 µM (active) and 8.63 µM (active),inactive,,inactive,50.7 µM [activator] (active) and 1.1 µM [inconclusive] (active),inactive,inactive,44.9 µM (active) and 8.63 µM (active),15.4 µM (active),,,,
O=C1c2ccccc2C(=O)N1SC(Cl)(Cl)Cl,17.1 µM (active) and 13.8 µM (active),603 nM (active) and 154 nM (active),67.6 nM (active) and 109 nM (active),135 nM (active) and 154 nM (active),2.71 µM (active) and 3.09 µM (active),21.7 µM (active),4.27 µM (active) and 2.17 µM (active),2.4 µM (active) and 1.54 µM (active),,24.5 µM [inconclusive] (active),21.6 µM (active) and inactive,inactive,,,3.02 µM (active) and 4.86 µM (active),1.22 µM (active),,,,
N#CC1(N=NC2(C#N)CCCCC2)CCCCC1,inactive,inactive,inactive,inactive,inactive,inactive,inactive,inactive,inactive,,inactive,,,inactive,inactive,inactive,,,,
Cc1nc(N(C)C)nc(OC(=O)N(C)C)c1C,inactive,inactive,inactive,inactive,inactive,inactive,,inactive,inactive,inactive,inactive,inactive,inactive,inactive,inactive,inactive,,,,inactive
C[N+]1(CCF)[C@@H]2CC[C@H]1CC(OC(=O)C(O)(c1ccccc1)c1ccccc1)C2 (stereo partly specified),inactive,inactive,inactive,inactive,inactive,inactive,,inactive,inactive,,,,15 µM (active),inactive,inactive,inactive,,,,
CCCCCCCCCCCCCCCl,inactive,inactive,inactive,inactive,inactive,inactive,,inactive,inactive,,inactive,inactive,inactive,inactive,inactive,inactive,,,,inactive
CCCCCCCCn1sccc1=O,inactive,4.87 µM (active) and 454 nM (active),2.17 µM (active) and 719 nM (active),3.07 µM (active) and 1.02 µM (active),4.37 µM (active) and 20.4 µM (active),36 µM (active),6.13 µM (active) and 5.09 µM (active),4.87 µM (active) and 3.6 µM (active),,,55.1 µM (active) and 51.3 µM (active),,,inactive,10.9 µM (active) and 32.1 µM (active),12.2 µM (active) and 40.4 µM (active),,,,inactive
NNCCO,inactive,inactive,inactive,inactive,inactive,inactive,inactive,inactive,inactive,,inactive,inactive,,inactive,inactive,inactive,,,,
C[C@H](N)[C@H](O)c1ccc(O)c(O)c1,inactive,13.3 µM (active),11.9 µM (active),16.8 µM (active),inactive,inactive,26.6 µM (active),,,inactive,inactive,inactive,inactive,,inactive,inactive,,,,
C1CS1,inactive,inactive,inactive,inactive,inactive,inactive,inactive,inactive,inactive,,inactive,inactive,inactive,inactive,inactive,inactive,,,,inactive
C[C@@H]1C[C@@H]([C@H](O)CC2CC(=O)NC(=O)C2)C(=O)[C@@H](C)C1,inactive,59.6 nM (active) and 108 nM (active),119 nM (active) and 60.8 nM (active),133 nM (active) and 121 nM (active),379 nM (active) and 97.2 nM (active),inactive,0.237 µM (active),66.8 nM (active) and 60.8 nM (active),inactive,,,,,inactive,750 nM (active) and 383 nM (active),,,,,
